The record followed here is PubChem BioAssay (NCATS).

Unmarked numbers belong to inactive results. Inconclusive results are not listed. Calls of active or inactive are those of the source. Unless noted, calls follow the shape of the dose curve; as a rule, active = well fitted curve in the direction sought with a large enough effect; inconclusive = small, poorly fitted or top-dose-only effect, or another doubt; inactive = no such curve, though single readings can be large or run the other way.

One experiment concerns the target alpha-glucosidase (Oryza sativa, rice) (UniProt Q653V4). Nature of the experiment: Counterscreen for Glucocerebrosidase Inhibitors: qHTS Assay for Rice alpha-Glucosidase at pH 5.0 (AID 997).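 Also: 0% = full activity with enzyme and -100% = basal without enzyme.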 To be noted: rice alpha-glucosidase enzyme activity; series mostly up to 76.9 µM; activity change, negative = inhibition: at the top concentration. In a few lines:
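Endpoint fluorogenic assay at pH 5.0: compounds (0.7 nM to 77 uM) titrated against 4 nM rice enzyme and 400 uM 4-MU-alpha-glucoside for 20 min at room temperature; NaOH/glycine stop, read ex 365/em 440 nm, Hill-fitted AC50.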
For orientation: The purpose of a counterscreen is to sort out artefacts and off-target activity.
Consider `O=C(O)/C(=C/c1c(C(=O)O)[nH]c2cc(Cl)cc(Cl)c12)c1ccccc1`, for which the “activity change, negative = inhibition” value was -4.45%.
Same read-out and setting: for `N=C(N)c1ccccc1` the value was -2.99%; for `Cc1nc(N=Nc2ccc(S(=O)(=O)O)cc2S(=O)(=O)O)c(COP(=O)(O)O)c(C=O)c1O`, -2.17%; for `O=[N+]([O-])c1cccc2cn[nH]c12`, -1.33%.
For `CC[N+](CC)(CC)CC(=O)Nc1c(C)cccc1C`, the “activity change, negative = inhibition” value is -3.47%.
As for `O=C(O)c1cc2cc(F)ccc2[nH]1`, the “activity change, negative = inhibition” value is -1.82%.
As to `O=C(O)C1=CCCNC1`, the “activity change, negative = inhibition” value was -0.94%.
The same measure, in the same setting: the value for `CNc1cc(NS(=O)(=O)c2ccc(N)cc2)nc(NC)n1` was -3.33%.
Turning to `NC/C=C\C(=O)O`, the compound was called inactive.
With `CN1CCN(c2nc3cc(C(F)(F)F)ccc3n3cccc23)CC1`, the “activity change, negative = inhibition” value was -5.65%.
Take `CCSC(=N)N`: the “activity change, negative = inhibition” value was -6.03%.
Take `Nc1ccc(-c2nc3ccc(-c4nc5ccc(N)cc5[nH]4)cc3[nH]2)cc1`: the “activity change, negative = inhibition” value was -1.18%.
For `O=C(O)c1cccnc1C(=O)O`, the “activity change, negative = inhibition” value is -3.5%.
Regarding `c1ccc(CN2CCC3(CCCc4ccccc43)CC2)cc1`, the “activity change, negative = inhibition” value was -0.617%.
On the same count and under the same terms, the value for `NS(=O)(=O)c1cccc2c1c([N+](=O)[O-])cc1nc(O)c(O)nc12` was -5.25%.
The same measure, in the same setting: the value for `Cc1nc(N=Nc2ccc(C(=O)O)cc2)c(COP(=O)(O)O)c(C=O)c1O` was -2.63%.
For the compound `CCCCCCC/C=C\CCCCCCCCC(=O)O`, the “activity change, negative = inhibition” value was -4.63%.
Take `NCCCCN=C(N)N`: the “activity change, negative = inhibition” value was -2.61%.
Same read-out and setting: the value for `Cc1cc2c(cc1Cl)N(C(=O)Nc1ccnc3ccccc13)CC2` was -2.07%.
On the same count and under the same terms, the value for `CC(=O)NNC(=O)N1Cc2ccccc2Oc2ccc(Cl)cc21` was 2.78%; that for `CCCCCCCCCCCCCCC[C@H](O)[C@H](N)CO` was -4.16%; that for `Cn1c(=O)[nH]c2ncn(C)c2c1=O` was -1.51%.
On the same count and under the same terms, the value for `CCC(=O)N1CCN(C(=O)c2ccccc2)CC1` was -0.659%; that for `O=c1[nH]ccc2c(O)cccc12` was 1.63%.
As to `O=c1onc2n1-c1cc(Br)ccc1OC2`, the “activity change, negative = inhibition” value was -3.98%.
The same measure, in the same setting: for `CSC(=N)N` the value was -1.54%; for `COc1cc(/C=C(\C#N)C(=O)c2ccc(O)c(O)c2)cc(I)c1O`, -4.01%; for `O=C(O)C1=CCCN(CCON=C(c2ccccc2)c2ccccc2)C1`, 2.38%.

System in the next experiment: not listed separately
The experiment can be described thus: Validation of Assay for Modulators of Lamin A Splicing (AID 1459; active = well fitted curve in the direction sought with a large enough effect in the signal ratio; the % refers to the signal ratio;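 also: cells exposed to compound for two days before reading; 0% is about no effect; ratio rise marks activators and ratio drop marks inhibitors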). Conditions: Lamin A splicing dual RFP/GFP fluorescence reporter; series mostly up to 9.22 µM; ratio change, both ways: at the top concentration. In a few lines: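 Splicing correction is reported by an EGFP-containing lamin A minigene in stably transfected S3 HeLa cells, while DsRed2 controls for viability and nonspecific signal. Cells are exposed to compounds for 48 hrs before the GFP over RFP ratio is taken.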
As to `O=C(O)/C(=C/c1c(C(=O)O)[nH]c2cc(Cl)cc(Cl)c12)c1ccccc1`, the “ratio change, both ways” value was -3.45%.
Regarding `CC1=C(/C=C/C(C)=C/C=C/C(C)=C\C(=O)O)C(C)(C)CCC1`, the “ratio change, both ways” value was -13.1%.
Same read-out and setting: for `O=C(O)CCC(=O)N1CCCC1C(=O)O` (configuration not stated) the value was -18.9%.
Turning to `N=C(N)c1ccccc1`, the “ratio change, both ways” value is 7.74%.
As to `Cc1nc(N=Nc2ccc(S(=O)(=O)O)cc2S(=O)(=O)O)c(COP(=O)(O)O)c(C=O)c1O`, the “ratio change, both ways” value is -12.7%.
On the same count and under the same terms, for `N=S(=O)(O)Cc1noc2ccccc12` the value was -3.16%; for `O=[N+]([O-])c1cccc2cn[nH]c12`, 6.98%.
For `C[C@@H](NCCc1ccc(O)cc1)[C@@H](O)c1ccc(O)cc1`, the “ratio change, both ways” value was 2.3%.
In the case of `CC[N+](CC)(CC)CC(=O)Nc1c(C)cccc1C`, the “ratio change, both ways” value was -4.21%.
The same measure, in the same setting: for `O=C(O)c1cc2cc(F)ccc2[nH]1` the value was -4.61%; for `O=C(O)C1=CCCNC1`, 5.04%.
Same read-out and setting: the value for `CNc1cc(NS(=O)(=O)c2ccc(N)cc2)nc(NC)n1` was 5.26%.
For the compound `CN1C2CCC1CC(OC(c1ccccc1)c1ccccc1)C2` (configuration not stated), the “ratio change, both ways” value is -9.48%.
On the same count and under the same terms, the value for `NC/C=C\C(=O)O` was 3.76%; that for `CN1CCN(c2nc3cc(C(F)(F)F)ccc3n3cccc23)CC1` was -5.57%; that for `CCSC(=N)N` was 6.78%.
Still for that read-out and setting: for `Nc1ccc(-c2nc3ccc(-c4nc5ccc(N)cc5[nH]4)cc3[nH]2)cc1` the value was -2.96%.
On the same count and under the same terms, the value for `O=C(O)c1cccnc1C(=O)O` was -2.78%; that for `c1ccc(CN2CCC3(CCCc4ccccc43)CC2)cc1` was -16.5%; that for `Oc1cc2c(cc1O)C(c1ccccc1)CNCC2` (configuration not stated) was -6.53%.
On to `CCCC[C@@]1(C2CCCC2)Cc2cc(OCC(=O)O)c(Cl)c(Cl)c2C1=O`, for which the “ratio change, both ways” value is 4.72%.
As for `NS(=O)(=O)c1cccc2c1c([N+](=O)[O-])cc1nc(O)c(O)nc12`, the “ratio change, both ways” value was -7.89%.
On the same count and under the same terms, for `Cc1nc(N=Nc2ccc(C(=O)O)cc2)c(COP(=O)(O)O)c(C=O)c1O` the value was 2.95%; for `N[C@@H](CCC(=O)N[C@H](CSN=O)C(=O)NCC(=O)O)C(=O)O`, -7.62%; for `CCCCCCC/C=C\CCCCCCCCC(=O)O`, 2.59%.
As to `NCCCCN=C(N)N`, the “ratio change, both ways” value was -24.9%.
Take `Cc1cc2c(cc1Cl)N(C(=O)Nc1ccnc3ccccc13)CC2`: the “ratio change, both ways” value was -12.5%.
In the case of `CC(=O)NNC(=O)N1Cc2ccccc2Oc2ccc(Cl)cc21`, the “ratio change, both ways” value was -13.1%.
With `CC1CCN(CC[C@H]2CCCN2S(=O)(=O)c2cccc(O)c2)CC1`, the “ratio change, both ways” value is -21%.
The same measure, in the same setting: for `CCCCCCCCCCCCCCC[C@H](O)[C@H](N)CO` the value was -6.31%.
On to `Cn1c(=O)[nH]c2ncn(C)c2c1=O`, for which the “ratio change, both ways” value is -10.6%.
Same read-out and setting: the value for `CCC(=O)N1CCN(C(=O)c2ccccc2)CC1` was -18.2%.
For the compound `O=c1[nH]ccc2c(O)cccc12`, the “ratio change, both ways” value was -14.7%.
`O=c1onc2n1-c1cc(Br)ccc1OC2`: the “ratio change, both ways” value was 6.59%.
